CRFBP-R2 block: blocks CRF-induced signaling of the CRF-BP/CRF-R2 complex. HEK293 CRF-R2/CRF-BP, CRF-induced calcium fluorescence. inhibition, % at 11.8 µM. 350,000 compounds, 0.59% hits;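 active means inhibition of the ligand-induced calcium signal above about 50% at the single tested concentration, limit read from the data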
NRP1-CendR mod: modulators of CendR peptide binding to human neuropilin-1. O14786. FAM-RPARPAR peptide binding to NRP-1, fluorescence polarization. inhibition, % at 25 µM. 360,000 compounds, 0.85% hits. AID 602438;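 active means inhibition or corrected inhibition above about 18%, plus a signal ratio from 0.5 to 1.5, limit read from the data, passing the limit was not always enough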
NadD block: NadD (S. aureus) enzyme inhibition | purified NadD enzyme, colorimetric absorbance read-out | inhibition, % at 20 µM | 360,000 compounds, 0.78% hits; in the data active means inhibition above about 26%
Myeloid diff MLP: promotes myeloid progenitor differentiation; calls only at 10 µM; 360,000 compounds, 1% hits; AID 624256; ER-HoxA9 myeloid progenitors, lysozyme-GFP differentiation, flow cytometry;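 active means normalized GFP-positive differentiation at or above the plate's own cutoff, the solvent-only control mean plus 3 SD; inconclusive means no clear call, values can overlap the other calls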;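 further: cells exposed to compound for four days before flow analysis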
FAS TE block: FAS thioesterase (human) inhibition; P49327; recombinant FAS-TE, OMFH fluorogenic substrate, fluorescence endpoint; inhibition, % at 15 µM; 360,000 compounds, 0.67% hits; AID 602261;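 active means compounds whose normalised, plate-corrected inhibition of enzyme fluorescence in the single-dose primary screen is 50% or more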
Of the large screens only hits and unclear results are named; the others gave an inactive call. A selection: hits, their analogues and other compounds. The true share with any hit is near 3.6%.

Cc1ccc(C2=NN=C(NC(=O)CSc3nnc4c5ccccc5n(C)c4n3)SC2)cc1	NadD block 82.4
O=C(O)c1cccc(N/N=C/c2cc(Br)cc(Br)c2O)c1	CRFBP-R2 block 64
O=C(c1cccc([N+](=O)[O-])c1)c1ccc2c(c1)OCCOCCOCCO2	CRFBP-R2 block 58
O=C(Cc1n[nH]c(=O)c2ccccc12)NC(c1ccccc1)c1ccccc1	none
Cc1cc(C)c2nc(-c3ccccn3)cc(C(=O)Nc3ccc(S(=O)(=O)Nc4onc(C)c4C)cc3)c2c1	NadD block 40.9
CSc1nc(=O)[nH]nc1Sc1ccccc1	none
COC(=O)c1ccc(CSc2nc3c(c(=O)n2-c2ccc(Br)cc2)SCC3)o1	CRFBP-R2 block 61, Myeloid diff MLP active
COc1ccccc1OCC(=O)NCC(c1cccs1)N1CCOCC1 (stereo not drawn)	NRP1-CendR mod 25
CN(Cc1ccccc1)C(=O)c1[nH]cnc1C(=O)NCc1ccc(CNC(=O)OC(C)(C)C)cc1	NRP1-CendR mod 30.1
Nc1ccccc1Oc1c(F)c(F)c(Oc2ccccc2N)c(F)c1F	CRFBP-R2 block 67
CC(=O)NCCNc1nc2cc(-c3cccc(C(F)(F)F)c3)sc2c(=O)n1C	none (no result: CRFBP-R2 block)
COc1cc(C(=O)Nc2ccccc2C2COC(=O)C2=N)cc(OC)c1OC (stereo not drawn)	none
COc1ccccc1OCC(=O)NNC(=O)CSC(=S)N1CCCC1	NRP1-CendR mod 24
COc1ccc(NC(=O)CN2C(=O)CSC(C)C2=O)cc1 (stereo not drawn)	none
Cc1cc(C(=O)COC(=O)c2ccc(N)c([N+](=O)[O-])c2)c(C)n1Cc1ccc2c(c1)OCO2	none
COc1cc([N+](=O)[O-])cc(/C=N/NC(=O)C(O)(c2ccccc2)c2ccccc2)c1O	none
COc1ccc(-c2sc3cc4c(cc3c2-c2ccc3c(c2)OCCO3)OCO4)cc1	none
CCOc1ccc(CCNC(=O)C2(c3ccccc3)CC2)cc1OCC	NRP1-CendR mod 20
Cn1nc(-c2ccccn2)nc2c(=O)n(C)c(=O)nc1-2	NRP1-CendR mod 28, Myeloid diff MLP inconclusive
COc1ccc(C(=O)NC2CC2)cc1OC1CCN(Cc2ccccc2)CC1	NRP1-CendR mod 22
CC(C)(C)n1nnnc1C(c1ccc(F)cc1)N(Cc1ccc(F)cc1)Cc1ccco1 (stereo not drawn)	none
O=S1(=O)c2ccccc2Nc2ccccc21	none
CCOC(=O)C1=C(CC)Nc2ccccc2N/C1=N\S(=O)(=O)c1cc(Br)ccc1Br	none
CCOc1ccc(/C=N/NC(=O)C(=O)N2CCCCCC2)c2ccccc12	none
C[C@@H]1CN([C@@H](C)CO)C(=O)CCCn2nncc2CO[C@H]1CN(C)C(=O)CCC(F)(F)F	none
Cc1cccc(C2=NN(c3ccc(Br)cc3)[C@@H](C(=O)N3CCOC3=O)[C@@H]2c2ccc(F)cc2)c1	FAS TE block 74.0
Cc1c(F)cccc1NC(=O)CSCC(=O)Nc1ccccc1	none
CN1CCN(c2ccc(-c3ccc4ccccc4n3)cc2)CC1	Myeloid diff MLP active
COc1ccc(CN(CC(O)COc2cccc3[nH]cc(C)c23)C(C)(C)C)cc1 (stereo not drawn)	none
CC(=O)c1cccc(Nc2cc(C)nc3c(C)cccc23)c1	CRFBP-R2 block 109
CC1(C(=O)NS(=O)(=O)Cc2cccc(Cl)c2)CCN1C(=O)Cc1cccs1 (stereo not drawn)	none (no result: CRFBP-R2 block)
CCc1nnc(SCc2ccc(C(=O)OC)o2)n1N	NRP1-CendR mod 38
O=[N+]([O-])c1ccc(Oc2cccc3cccnc23)c([N+](=O)[O-])c1	Myeloid diff MLP active
O=C1NN(c2ccccc2)C(=O)/C1=C/c1ccc(Sc2ccc(Cl)cc2)o1	NadD block 52
Cc1nn(C)c(C(=O)Nc2ccn(Cc3c(F)c(F)cc(F)c3F)n2)c1[N+](=O)[O-]	Myeloid diff MLP active
Cc1ccc(-c2nnn(CC(=O)N(c3cccc(O)c3)C(C(=O)NC(C)(C)C)c3cccs3)n2)o1 (stereo not drawn)	none
COc1ccc(C2(C(=O)NC3CCCCC3)CCOCC2)cc1OC	NRP1-CendR mod 24
COc1cc(-c2nc(C(=O)NC3CCN(Cc4ccccc4)CC3)cc3c2[nH]c2ccccc23)cc(OC)c1OC	FAS TE block 77
COC(=O)C1CCN(C(=O)COC(=O)c2cc(-c3ccccc3)nc3ccc(OC)cc23)CC1	Myeloid diff MLP active
